From the supplement of paper PMC8728848
This is one part of a sample in which the strongest signals are shown more often than they occur.

Assays:
Assay in all cases: glycan array binding signal (z-score within array); higher = stronger binding
Conditions in all cases: glycan notation: IUPAC condensed, linker removed
Fuc(a1-2)Gal(b1-4)GlcNAc = molecular target: Fuc(a1-2)Gal(b1-4)GlcNAc
Summary of the method: (§1)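 The binding signal is a Z-score computed within each array. Data were drawn from 3228 arrays in the Consortium for Functional Glycomics database, restricted to those with a known protein sequence. Scores were averaged over arrays of the same protein sequence at different concentrations or buffers, and over linkers, and negative values can be taken as non-binding.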

[1] = molecular target: Fuc(a1-2)Gal(b1-4)GlcNAc(b1-2)[Fuc(a1-2)Gal(b1-4)GlcNAc(b1-4)]Man(a1-3)[Fuc(a1-2)Gal(b1-4)GlcNAc(b1-2)Man(a1-6)]Man(b1-4)GlcNAc(b1-4)GlcNAc
Summary of the method: as §1

[2] = molecular target: Fuc(a1-2)[Gal(a1-3)]Gal(b1-4)[Fuc(a1-3)]Glc
Summary of the method: as §1

[3] = molecular target: Fuc(a1-2)[GalNAc(a1-3)]Gal(b1-3)GlcNAc(b1-2)Man(a1-3)[Fuc(a1-2)[GalNAc(a1-3)]Gal(b1-3)GlcNAc(b1-2)Man(a1-6)]Man(b1-4)GlcNAc(b1-4)GlcNAc
Summary of the method: as §1

[4] = molecular target: Fuc(a1-3)[Gal(b1-4)]GlcNAc
Summary of the method: as §1

[5] = molecular target: Fuc(a1-3)[Gal(b1-4)]GlcNAc(b1-3)Gal(b1-3)[Fuc(a1-4)]GlcNAc
Summary of the method: as §1

[6] = molecular target: Gal(a1-3)[Gal(a1-4)]Gal(b1-4)GlcNAc
Summary of the method: as §1

Gal(a1-6)Glc = molecular target: Gal(a1-6)Glc
Summary of the method: as §1

[7] = molecular target: Gal(b1-3)GlcNAc(b1-2)[Gal(b1-3)GlcNAc(b1-6)]Man(a1-6)[Gal(b1-3)GlcNAc(b1-2)Man(a1-3)]Man(b1-4)GlcNAc(b1-4)GlcNAc
Summary of the method: as §1

[8] = molecular target: Gal(b1-4)GlcNAc(b1-2)[Gal(b1-4)GlcNAc(b1-6)]Man(a1-6)[Gal(b1-4)GlcNAc(b1-2)Man(a1-3)]Man(b1-4)GlcNAc(b1-4)GlcNAc
Summary of the method: as §1

[9] = molecular target: Gal(b1-4)GlcNAc(b1-3)Gal(b1-4)Glc
Summary of the method: as §1

[10] = molecular target: Gal(b1-4)GlcNAc(b1-3)Gal(b1-4)[Fuc(a1-3)]GlcNAc(b1-3)Gal(b1-4)[Fuc(a1-3)]GlcNAc
Summary of the method: as §1

Gal3S(b1-4)GlcNAc = molecular target: Gal3S(b1-4)GlcNAc
Summary of the method: as §1

[11] = molecular target: Gal3S(b1-4)[Fuc(a1-3)]Glc6S
Summary of the method: as §1

GalNAc(b1-3)Gal = molecular target: GalNAc(b1-3)Gal
Summary of the method: as §1

[12] = molecular target: GalNAc(b1-3)Gal(a1-4)Gal(b1-4)GlcNAc(b1-3)Gal(b1-4)Glc
Summary of the method: as §1

[13] = molecular target: GlcNAc(a1-4)Gal(b1-4)GlcNAc(b1-3)Gal(b1-4)GlcNAc(b1-3)Gal(b1-4)GlcNAc
Summary of the method: as §1

[14] = molecular target: GlcNAc(b1-2)Man(a1-3)[GlcNAc(b1-2)Man(a1-6)]Man(b1-4)GlcNAc(b1-4)GlcNAc
Summary of the method: as §1

[15] = molecular target: GlcNAc(b1-2)[GlcNAc(b1-4)]Man(a1-3)[GlcNAc(b1-4)][GlcNAc(b1-2)[GlcNAc(b1-6)]Man(a1-6)]Man(b1-4)GlcNAc(b1-4)GlcNAc
Summary of the method: as §1

[16] = molecular target: GlcNAc(b1-3)Gal(b1-4)GlcNAc(b1-3)Gal(b1-4)GlcNAc
Summary of the method: as §1

Kdn(a2-3)Gal(b1-3)GalNAc = molecular target: Kdn(a2-3)Gal(b1-3)GalNAc
Summary of the method: as §1

Kdn(a2-3)Gal(b1-4)GlcNAc = molecular target: Kdn(a2-3)Gal(b1-4)GlcNAc
Summary of the method: as §1

[17] = molecular target: Man(a1-2)Man(a1-2)Man(a1-3)Man
Summary of the method: as §1

[18] = molecular target: Man(a1-2)Man(a1-2)Man(a1-6)[Man(a1-3)]Man
Summary of the method: as §1

[19] = molecular target: Man(a1-2)Man(a1-3)[Man(a1-2)Man(a1-6)]Man
Summary of the method: as §1

[20] = molecular target: Man(a1-2)Man(a1-3)[Man(a1-2)Man(a1-6)]Man(a1-6)[Man(a1-2)Man(a1-2)Man(a1-3)]Man
Summary of the method: as §1

[21] = molecular target: Man(a1-2)Man(a1-3)[Man(a1-2)Man(a1-6)]Man(a1-6)[Man(a1-2)Man(a1-2)Man(a1-3)]Man(b1-4)GlcNAc(b1-4)GlcNAc
Summary of the method: as §1

[22] = molecular target: Man(a1-2)Man(a1-3)[Man(a1-6)]Man(a1-6)[Man(a1-2)Man(a1-3)]Man(b1-4)GlcNAc(b1-4)GlcNAc
Summary of the method: as §1

[23] = molecular target: Man(a1-2)Man(a1-6)[Man(a1-3)]Man(a1-6)[Man(a1-2)Man(a1-2)Man(a1-3)]Man
Summary of the method: as §1

[24] = molecular target: Man(a1-2)Man(a1-6)[Man(a1-3)]Man(a1-6)[Man(a1-2)Man(a1-2)Man(a1-3)]Man(b1-4)GlcNAc(b1-4)GlcNAc
Summary of the method: as §1

[25] = molecular target: Man(a1-3)[Man(a1-6)]Man(a1-6)[Man(a1-2)Man(a1-3)]Man(b1-4)GlcNAc(b1-4)GlcNAc
Summary of the method: as §1

[26] = molecular target: Man(a1-3)[Man(a1-6)]Man(b1-4)GlcNAc(b1-4)GlcNAc
Summary of the method: as §1

[27] = molecular target: Neu5Ac(a2-3)Gal(b1-3)[Fuc(a1-4)]GlcNAc(b1-3)Gal(b1-3)[Fuc(a1-4)]GlcNAc
Summary of the method: as §1

[28] = molecular target: Neu5Ac(a2-3)Gal(b1-4)GlcNAc(b1-6)[Gal(b1-3)]GalNAc
Summary of the method: as §1

[29] = molecular target: Neu5Ac(a2-6)Gal(b1-4)GlcNAc(b1-2)Man(a1-3)[GlcNAc(b1-2)Man(b1-4)GlcNAc(b1-2)Man(a1-6)]Man(b1-4)GlcNAc(b1-4)GlcNAc
Summary of the method: as §1

[30] = molecular target: Neu5Ac(a2-6)GlcNAc(b1-4)GlcNAc(b1-4)GlcNAc
Summary of the method: as §1

[31] = molecular target: Neu5Ac(a2-8)Neu5Ac(a2-3)Gal(b1-3)GalNAc(b1-4)[Neu5Ac(a2-8)Neu5Ac(a2-3)]Gal(b1-4)Glc
Summary of the method: as §1

[32] = molecular target: Neu5Ac(a2-8)Neu5Ac(a2-8)Neu5Ac(a2-3)Gal(b1-4)Glc
Summary of the method: as §1

[33] = molecular target: Neu5Ac(a2-8)Neu5Ac(a2-8)Neu5Ac(a2-8)Neu5Ac(a2-3)[GalNAc(b1-4)]Gal(b1-4)Glc
Summary of the method: as §1

Neu5Ac(b2-6)GalNAc = molecular target: Neu5Ac(b2-6)GalNAc
Summary of the method: as §1

[34] = molecular target: Neu5Gc(a2-3)Gal(b1-3)[Fuc(a1-4)]GlcNAc
Summary of the method: as §1

Neu5Gc(a2-3)Gal(b1-4)Glc = molecular target: Neu5Gc(a2-3)Gal(b1-4)Glc
Summary of the method: as §1

B1: Gz-CVNH (Gibberella zeae) (protein)
chain: MGSSHHHHHHSSGLVPRGSHMGNFHESSNNIWLEDGHILHAECGNGEGDYVESTLDLDYYIGNDDGSFSWGGENFSGSASNITLDIEGDDNIPVLRAELNPMDGDPVEANVNLSERIGNDCGTLIFLA
Fuc(a1-2)Gal(b1-4)GlcNAc
  glycan array binding signal (z-score): -0.133
[1]
  glycan array binding signal (z-score): -0.106
[2]
  glycan array binding signal (z-score): -0.109
[3]
  glycan array binding signal (z-score): -0.121
[4]
  glycan array binding signal (z-score): -0.14
[5]
  glycan array binding signal (z-score): -0.114
[6]
  glycan array binding signal (z-score): -0.135
Gal(a1-6)Glc
  glycan array binding signal (z-score): -0.128
[7]
  glycan array binding signal (z-score): -0.096
[8]
  glycan array binding signal (z-score): -0.094
[9]
  glycan array binding signal (z-score): -0.114
[10]
  glycan array binding signal (z-score): -0.14
Gal3S(b1-4)GlcNAc
  glycan array binding signal (z-score): -0.166
[11]
  glycan array binding signal (z-score): 0.005
GalNAc(b1-3)Gal
  glycan array binding signal (z-score): -0.146
[12]
  glycan array binding signal (z-score): -0.132
[13]
  glycan array binding signal (z-score): -0.131
[14]
  glycan array binding signal (z-score): -0.129
[15]
  glycan array binding signal (z-score): -0.112
[16]
  glycan array binding signal (z-score): -0.14
Kdn(a2-3)Gal(b1-3)GalNAc
  glycan array binding signal (z-score): -0.14
Kdn(a2-3)Gal(b1-4)GlcNAc
  glycan array binding signal (z-score): -0.117
[17]
  glycan array binding signal (z-score): 3.53
[18]
  glycan array binding signal (z-score): 7.75
[19]
  glycan array binding signal (z-score): 1.63
[20]
  glycan array binding signal (z-score): 12.7
[21]
  glycan array binding signal (z-score): 2.82
[22]
  glycan array binding signal (z-score): 5.4
[23]
  glycan array binding signal (z-score): 9.9
[24]
  glycan array binding signal (z-score): 8.33
[25]
  glycan array binding signal (z-score): 1.34
[26]
  glycan array binding signal (z-score): -0.119
[27]
  glycan array binding signal (z-score): -0.074
[28]
  glycan array binding signal (z-score): -0.115
[29]
  glycan array binding signal (z-score): -0.09
[30]
  glycan array binding signal (z-score): -0.14
[31]
  glycan array binding signal (z-score): -0.156
[32]
  glycan array binding signal (z-score): -0.128
[33]
  glycan array binding signal (z-score): -0.142
Neu5Ac(b2-6)GalNAc
  glycan array binding signal (z-score): -0.108
[34]
  glycan array binding signal (z-score): -0.134
Neu5Gc(a2-3)Gal(b1-4)Glc
  glycan array binding signal (z-score): -0.113
